± gives the standard deviation.
What follows are molecules tested on Streptococcus suis P1/7 (assay: percent growth relative to DMSO control; higher = less growth inhibition). Details: 10 µM; incubation time 18 h.
Description: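 CLSI broth microdilution: 5x10^4 CFU of Streptococcus suis (strain P1/7 or HE06) incubated with 10 µM Pathogen Box compound in cation-adjusted Mueller Hinton broth, 37 °C, 5% CO2, 18 h. Growth read as OD600 and expressed as percent of the DMSO-treated control (100%); mean ± SD of three independent experiments.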

Row | Compound | percent growth [%]
1 | CC(C)(C)c1cc(C(=O)N2CCN(c3nccnc3C#N)CC2)n(Cc2ccccc2)n1 | 91.6 ± 34
2 | O=C(Nc1cccnc1)c1c(O)c2cccc3c2n(c1=O)CC3 | 89.7 ± 27
3 | COc1ccc2nc(C)cc(OCC(=O)Nc3ccccc3OC)c2c1 | 67.6 ± 16
4 | O=C(NCc1nnc2n1CCCCC2)c1ccc(-c2ccc(F)cc2)o1 | 106 ± 42
5 | CN1CCN(c2nccc3nc(-c4ccc(F)c(F)c4)[nH]c23)CC1 | 68.8 ± 13
6 | CCCCc1ccc(NC(=O)Nc2ccc(O[C@H]3CCCC[C@@H]3N(C)c3ccccc3)c(F)c2)cc1 | 67.2 ± 2.9

Source: the supplement of paper PMC7866885, “A novel bicyclic 2,4-diaminopyrimidine inhibitor of Streptococcus suis dihydrofolate reductase” (PeerJ, 2021)
